{"source": "paper PMC4336329", "about": "(PLoS ONE, 2015)", "note": "Among all 310,000 compounds or so, about 14,000 (4.5%) showed an effect of 50% or more. Effects have a minus sign here. What follows is part of a selection rich in strong results, with near analogues and random picks from the rest.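 Further: peak tail current of the secondary pulse compared with the same well before compound.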"}
{"biological_target": "human ether-à-go-go-related gene (hERG) potassium channel (human, UniProt Q12809)", "sequence (Q12809 whole entry, looked up)": "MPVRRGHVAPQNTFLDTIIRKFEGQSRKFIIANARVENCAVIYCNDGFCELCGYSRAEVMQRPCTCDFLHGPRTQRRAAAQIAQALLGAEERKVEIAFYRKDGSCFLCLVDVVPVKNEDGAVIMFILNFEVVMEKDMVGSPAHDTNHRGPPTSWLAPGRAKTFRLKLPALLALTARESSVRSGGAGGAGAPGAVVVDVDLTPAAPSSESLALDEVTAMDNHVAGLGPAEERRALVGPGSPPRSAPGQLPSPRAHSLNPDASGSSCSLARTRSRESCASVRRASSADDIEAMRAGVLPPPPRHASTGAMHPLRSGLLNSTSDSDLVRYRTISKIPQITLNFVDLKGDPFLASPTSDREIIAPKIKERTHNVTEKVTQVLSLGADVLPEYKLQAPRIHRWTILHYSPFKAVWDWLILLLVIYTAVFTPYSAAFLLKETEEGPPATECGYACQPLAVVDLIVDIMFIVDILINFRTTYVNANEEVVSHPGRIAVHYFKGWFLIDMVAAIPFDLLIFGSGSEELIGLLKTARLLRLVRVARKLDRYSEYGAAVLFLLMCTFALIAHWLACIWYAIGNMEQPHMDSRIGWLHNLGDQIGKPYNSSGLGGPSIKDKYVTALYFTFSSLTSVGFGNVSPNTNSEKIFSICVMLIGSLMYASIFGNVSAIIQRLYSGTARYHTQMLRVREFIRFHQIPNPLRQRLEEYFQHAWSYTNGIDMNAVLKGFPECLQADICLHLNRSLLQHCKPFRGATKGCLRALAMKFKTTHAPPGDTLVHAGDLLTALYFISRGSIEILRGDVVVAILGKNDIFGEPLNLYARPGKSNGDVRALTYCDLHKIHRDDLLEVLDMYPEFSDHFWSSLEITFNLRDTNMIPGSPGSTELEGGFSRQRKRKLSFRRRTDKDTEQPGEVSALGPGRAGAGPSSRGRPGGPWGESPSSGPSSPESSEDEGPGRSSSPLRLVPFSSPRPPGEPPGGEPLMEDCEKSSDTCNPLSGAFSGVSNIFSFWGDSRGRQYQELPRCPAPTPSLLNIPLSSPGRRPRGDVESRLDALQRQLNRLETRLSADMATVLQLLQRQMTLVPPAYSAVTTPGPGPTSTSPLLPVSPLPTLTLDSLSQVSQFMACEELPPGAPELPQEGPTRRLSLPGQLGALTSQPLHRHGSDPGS", "experiment": "primary screen, population patch clamp on CHO cells stably expressing hERG; higher = less effect of the substance", "units": {"hERG current change (%, negative = inhibition) at 10uM": "%"}}
{"smiles": "COC(=O)C1=C(C)N(c2ccc(C(=O)OC)cc2)C(=O)C1", "hERG current change (%, negative = inhibition) at 10uM": 22.3}
{"smiles": "Br.COc1c2c(cc3c1OCO3)CCN(C)C2", "hERG current change (%, negative = inhibition) at 10uM": 0.899}
{"smiles": "Cc1cc(C)n2nc(SCCOc3ccc(F)cc3)nc2n1", "hERG current change (%, negative = inhibition) at 10uM": -68.8}
{"smiles": "CCCc1cc(=O)oc2c(CN(CC)CC)c(O)c(Cl)cc12", "hERG current change (%, negative = inhibition) at 10uM": -39.8}
{"smiles": "COc1ccc(Cn2c(-c3ccc(Br)cc3)c[n+]3ccccc23)cc1.[Br-]", "hERG current change (%, negative = inhibition) at 10uM": -8.08}
{"smiles": "OC(C#CCN1CCCCC1)(c1ccccc1)c1ccccc1", "hERG current change (%, negative = inhibition) at 10uM": -24.6}
{"smiles": "CCOC(=O)c1ccc(NC(=S)N(CCCN2CCCC2)Cc2cccs2)cc1", "hERG current change (%, negative = inhibition) at 10uM": -67.5}
{"smiles": "Cc1cc(C)c(C)c(S(=O)(=O)NCCN2CCOCC2)c1C", "hERG current change (%, negative = inhibition) at 10uM": -9.48}
{"smiles": "O=C1CC(NC(=O)c2ccc(Cl)cc2)C(=O)N1", "note": "(centres unmarked)", "hERG current change (%, negative = inhibition) at 10uM": 14.8}
{"smiles": "O=C(NCCCN1CCCC1=O)c1ccc(Cl)c(S(=O)(=O)N2CCCCC2)c1", "hERG current change (%, negative = inhibition) at 10uM": -24.1}
{"smiles": "Cc1cc(Cl)ccc1NC(=O)CN1C(=O)C(=O)N(C2CCCC2)C1=O", "hERG current change (%, negative = inhibition) at 10uM": -5}
{"smiles": "OC(c1ccccc1)(c1ccc(Cl)cc1)C1CN2CCC1CC2", "note": "(centres unmarked)", "hERG current change (%, negative = inhibition) at 10uM": -56}
{"smiles": "CC(=O)Nc1ccc(NC(=O)/C=C/c2ccc3c(c2)OCO3)cc1", "hERG current change (%, negative = inhibition) at 10uM": 13}
{"smiles": "CCN(CC)S(=O)(=O)c1cc(C(=O)O)ccc1Cl", "hERG current change (%, negative = inhibition) at 10uM": 11}
{"smiles": "S=C(Nc1cccc(Cl)c1)NC1CC2CCCC(C1)N2C1CCCC1", "note": "(centres unmarked)", "hERG current change (%, negative = inhibition) at 10uM": 19}
{"smiles": "N#Cc1ccc(COC(=O)CC(NC(N)=O)c2ccc(Cl)cc2)cc1", "note": "(centres unmarked)", "hERG current change (%, negative = inhibition) at 10uM": -59.9}
{"smiles": "Oc1ccccc1-c1nc(NCC2CCCO2)c2ccccc2n1", "note": "(centres unmarked)", "hERG current change (%, negative = inhibition) at 10uM": 19}
{"smiles": "Cc1nc(NCCc2ccccc2)c(C#N)c(C)c1[N+](=O)[O-]", "hERG current change (%, negative = inhibition) at 10uM": 6.5}
{"smiles": "O=C(CCN1CCOCC1)N1CCc2c([nH]c3ccccc23)C1c1cccc(Cl)c1", "note": "(centres unmarked)", "hERG current change (%, negative = inhibition) at 10uM": -70.5}
{"smiles": "Nc1cc2c(cc1[N+](=O)[O-])OCCO2", "hERG current change (%, negative = inhibition) at 10uM": 5.64}
{"smiles": "CC1CCC2C(=O)N(c3ccc(NC4CCCCC4)c([N+](=O)[O-])c3)C(=O)C2C1", "note": "(centres unmarked)", "hERG current change (%, negative = inhibition) at 10uM": 1.71}
{"smiles": "COc1ccc(/C=C(\\NC(=O)c2ccco2)C(=O)NCc2ccco2)cc1", "hERG current change (%, negative = inhibition) at 10uM": 8.89}
{"smiles": "N#C/C(=C\\c1ccc(Cl)cc1)c1nc2ncccc2[nH]1", "hERG current change (%, negative = inhibition) at 10uM": -15.1}
{"smiles": "CCOC(=O)c1c(NC(=O)Cn2nc(C(F)(F)F)cc2C)sc2c1CCC2", "hERG current change (%, negative = inhibition) at 10uM": -4.65}
{"smiles": "CCOC(=O)C1(CC2CCCCO2)CCN(C(=O)Nc2ccc3c(c2)OCO3)CC1", "note": "(centres unmarked)", "hERG current change (%, negative = inhibition) at 10uM": 15.9}
{"smiles": "Cc1c(O)ccc2c(O)c(NC(=O)c3ccc4c(c3)CCC(C)(C)O4)c(=O)oc12", "hERG current change (%, negative = inhibition) at 10uM": 6.09}
{"smiles": "Cc1cccc(N(Cc2ccccc2)C(=O)CSC(C)C(=O)Nc2cc(C)on2)c1", "note": "(centres unmarked)", "hERG current change (%, negative = inhibition) at 10uM": -53}
{"smiles": "Cc1ccc(NC(=O)N(CCCN2CCOCC2)Cc2cccnc2)cc1C", "hERG current change (%, negative = inhibition) at 10uM": -10.8}
{"smiles": "Cc1oc(-c2ccc(Cl)cc2)nc1CS(=O)CC(=O)NCCCN1CCCC(C)C1", "note": "(centres unmarked)", "hERG current change (%, negative = inhibition) at 10uM": -36.8}
{"smiles": "COc1ccc(CN2CCc3ccc(NC(=O)CCc4ccccc4OC)cc3C2)c(O)c1", "hERG current change (%, negative = inhibition) at 10uM": -35.2}
{"smiles": "Cc1ccc(S(=O)(=O)N(CC(O)CN2C(=O)NC(C)(C)C2=O)c2ccccc2)cc1", "note": "(centres unmarked)", "hERG current change (%, negative = inhibition) at 10uM": -37.7}
{"smiles": "O=C(O)c1ccc2c(c1)OCCOCCOCCOCCOCCO2", "hERG current change (%, negative = inhibition) at 10uM": -64}
{"smiles": "CCC(=O)N1CCN(c2ccc(Cl)cc2NC(=O)Cc2ccc(Cl)cc2)CC1", "hERG current change (%, negative = inhibition) at 10uM": -54.5}
{"smiles": "CN1CCN(c2ccccc2NC(=O)c2c(F)cccc2F)CC1", "hERG current change (%, negative = inhibition) at 10uM": -19.9}
{"smiles": "COc1ccc(C(=O)N(Cc2ccccc2)c2cccc(C)c2)cc1S(=O)(=O)N1CCOCC1", "hERG current change (%, negative = inhibition) at 10uM": -35.8}
{"smiles": "CCc1ccc(CN2CCC(C(=O)Nc3cccc(-c4nnc(C)s4)c3)CC2)o1", "hERG current change (%, negative = inhibition) at 10uM": -33.6}
{"smiles": "CCCn1c(N)c(C(=O)CN(C)CC(=O)Nc2cccc(F)c2)c(=O)[nH]c1=O", "hERG current change (%, negative = inhibition) at 10uM": -75.1}
{"smiles": "O=C(CN1CCN(S(=O)(=O)c2ccccc2)CC1)Nc1ccc([N+](=O)[O-])cc1", "hERG current change (%, negative = inhibition) at 10uM": -73.4}
{"smiles": "CCOC(=O)C1(CCCc2ccccc2)CCN(C(=O)CN2CCOC2=O)CC1", "hERG current change (%, negative = inhibition) at 10uM": 6.35}
{"smiles": "Cc1ccc(NC(=O)N(CCCN2CCOCC2)Cc2cccs2)cc1C", "hERG current change (%, negative = inhibition) at 10uM": -47.6}
{"smiles": "Cc1cc(Cn2nnc3ccccc32)c(O)c(C(C)(C)C)c1", "hERG current change (%, negative = inhibition) at 10uM": 19.3}
{"smiles": "CCOc1ccc2nc(N(CCN(C)C)C(=O)c3ccc4c(c3)CCCC4)sc2c1.Cl", "hERG current change (%, negative = inhibition) at 10uM": -1.63}
{"smiles": "Cc1ccc(N=CC2=C(O)CC(c3ccccc3Cl)CC2=O)cc1", "note": "(centres unmarked)", "hERG current change (%, negative = inhibition) at 10uM": -6.91}
{"smiles": "N#Cc1ccc(OCc2cccc(S(=O)(=O)N3CCOCC3)c2)cc1", "hERG current change (%, negative = inhibition) at 10uM": -82.1}
{"smiles": "COc1ccc(N2CC(C(=O)Nc3ccc(S(=O)(=O)N4CCOCC4)cc3)CC2=O)cc1", "note": "(centres unmarked)", "hERG current change (%, negative = inhibition) at 10uM": 13.4}
{"smiles": "Cc1ccc(S(=O)(=O)NCCC(=O)Nc2ccc(C)c(Cl)c2)cc1C", "hERG current change (%, negative = inhibition) at 10uM": -1.46}
{"smiles": "O=S(=O)(Nc1ccncc1)c1ccc(Cl)c(Cl)c1", "hERG current change (%, negative = inhibition) at 10uM": 18.4}
